Lassa entry inh: inhibitors of Lassa virus binding or cell entry | Lassa virus pseudotype entry inhibition, cell reporter | Potency, µM (series often up to 37.9 µM), usual class: inhibitors | hit rate 1.2% among 300,000; calls by dose curve; tested in HEK293 cells; further: nearly all actives have a fitted effect of over 50% in size
HCMV inh: inhibitors of human cytomegalovirus | activity change, negative = inhibition, % at 57.5 µM | AID 1259415 | hit rate 4.5% among 410,000 | HFF cells, HCMV-luciferase reporter, 72 h; active compounds read low; in the data active means activity change below about -60%; inconclusive means no clear call, values can overlap the other calls; inactive means above about -39%
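Inhibition of viral replication was scored as loss of reporter luminescence in HFFs infected with HCMV-luciferase (MOI 1 PFU/cell) for 72 h; compounds tested at 2 doses, normalized to buffer and Salinomycin controls.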
FMDV antiviral: antivirals against foot and mouth disease virus; Potency, µM (series often up to 57.9 µM), usual class: inhibitors; AID 1159524; hit rate 1.2% among 410,000; FMDV antiviral cell-based qHTS; calls by dose curve; tested in HEK293T cells; further: read-out not given here; nearly all actives have a fitted effect of over 45% in size
Marburg entry inh: inhibitors of Marburg virus binding or cell entry; AID 540276; hit rate 1.8% among 300,000; Marburg virus pseudotyped entry inhibition, cell reporter; Potency, µM (highest dose often 37.8 µM), usual class: inhibitors; calls by dose curve; tested in HEK293 cells
Of the large screens only hits and unclear results are named; the others gave an inactive call. Only some compounds are listed: those with a hit (about 6.2% of all), similar ones and a draw of the others.

Cn1c(=O)c2c(ncn2Cc2cccc(Cl)c2)n(C)c1=O	HCMV inh -75, Marburg entry inh inconclusive (no result: FMDV antiviral)
COc1ccc(Cl)cc1C(=O)Nc1ccc(OCC(=O)N2CCOCC2)cc1	none
CC1CCc2onc(C(=O)NCc3ccco3)c2C1 (centres undefined)	none
O=C(O)c1cnn2cc(-c3[nH]ncc3[N+](=O)[O-])cnc12	none
C/C(=N/NC(=O)CSc1nc2ccccc2n1C)c1ccncc1	HCMV inh -101
O=C(CSc1nnc(-c2cc3ccccc3cc2O)n1Cc1ccco1)c1ccc(F)cc1	Lassa entry inh 23.1µM, HCMV inh inconclusive, Marburg entry inh inconclusive
Cc1cccc(NC(=O)c2ccc(S(=O)(=O)N3CCOCC3)cc2)c1C	none
COc1cccc(C(=O)Nc2cccc(C(=O)NCC(C)C)c2)c1	none
O=C1/C(=C/N(C(=O)c2ccco2)c2ccc(Br)cc2)Sc2ccccc21	Lassa entry inh inconclusive, FMDV antiviral 11µM, Marburg entry inh inconclusive (no result: HCMV inh)
CCOCC(=O)NC1CCc2cc(OC)c(OC)c(OC)c2-c2ccc(SC)c(=O)cc21 (centres undefined)	Lassa entry inh inconclusive, HCMV inh -66
CCCCCCCn1c(=O)c(C(=O)OC)c(N)c2ccccc21	Lassa entry inh inconclusive, HCMV inh -89, FMDV antiviral 13µM, Marburg entry inh inconclusive
NC(=S)N/N=C\c1c2ccccc2cc2ccccc12	Marburg entry inh inconclusive
NC(N)=N/N=C\c1c(Cl)cccc1Cl	none (no result: Lassa entry inh, HCMV inh, Marburg entry inh)
COc1ccccc1NC(=O)NC1CCCCCCC1	HCMV inh inconclusive
CCN(C(=O)CN1C(=O)NC2(CCc3ccccc32)C1=O)C1CCCCC1 (centres undefined)	HCMV inh -100
O=C(Nc1ccc(-c2csc(Nc3cccc(C(F)(F)F)c3)n2)cc1)c1ccccc1	HCMV inh -83.0, FMDV antiviral inconclusive (no result: Lassa entry inh, Marburg entry inh)
COc1ccc(CN2CCNC(=O)C2CC(=O)NCCCn2nnc3ccccc32)cc1C (centres undefined)	none
O=C1CCC[C@@H]2[C@@H](Cc3ccccc3)[C@H](N3CCN(c4ccccc4)CC3)C[C@@H]3CCN1[C@@H]32	HCMV inh -80 (no result: Lassa entry inh, Marburg entry inh)
CCCCC(=O)NC(c1ccco1)c1cc(Cl)c2cccnc2c1O (centres undefined)	Lassa entry inh inconclusive, HCMV inh -96.3, Marburg entry inh inconclusive
N#Cc1ccc(OCC(O)CS(=O)(=O)c2ccc(F)cc2)cc1 (centres undefined)	HCMV inh inconclusive
CCOc1ccc(NC(=O)C2CCN(S(=O)(=O)c3c(C)noc3/C=C/c3c(C)cc(C)cc3C)CC2)cc1	HCMV inh inconclusive, FMDV antiviral inconclusive (no result: Marburg entry inh)
Cc1nc(SC(C)C(=O)NCC2CCCO2)c2cc(-c3ccccc3)sc2n1 (centres undefined)	Lassa entry inh 0.5µM, HCMV inh -89, Marburg entry inh 0.63µM
COc1ccc(CN(C)CC2CCCN(CCc3ccc(Cl)cc3)C2)cc1OC (centres undefined)	Lassa entry inh inconclusive, Marburg entry inh 2.2µM
COc1cc(C2C(C#N)=C(N)Oc3cc(O)ccc32)cc2c1OCO2 (centres undefined)	Marburg entry inh inconclusive
COc1cccc(NC(=O)Cn2cnc3sc(C)c(S(=O)(=O)N4CCCCC4)c3c2=O)c1	Lassa entry inh inconclusive, Marburg entry inh inconclusive
CCOC(=O)CNC(=O)CSc1ncnc2c1cnn2-c1ccc(Cl)cc1	none
Cn1c(SCC(=O)NCc2ccccc2)nc2ccccc21	HCMV inh -100
O=C(CSc1n[nH]c(-c2cccs2)n1)N1CCN(S(=O)(=O)c2ccc3ccccc3c2)CC1	Lassa entry inh inconclusive, FMDV antiviral 22µM, Marburg entry inh inconclusive
CCOc1ccc(-c2cc3nc(C4CCN(C(=O)OC(C)(C)C)CC4)c(C(=O)Nc4cc(OC)ccc4OC)cn3n2)cc1	Marburg entry inh inconclusive
CCOc1ccc(S(=O)(=O)c2c(C(=O)c3ccccc3)cnc3cc4c(cc23)OCCO4)cc1	HCMV inh -76, Marburg entry inh inconclusive
CCS(=O)(=O)N1CCC(C(=O)Oc2ccc(C(=O)OC)cc2)CC1	Marburg entry inh inconclusive
CCN1CCN(Cc2ccc(NC(=O)c3cc(NC(=O)c4ccc5n[nH]nc5c4)cc(OC)c3)cc2C(F)(F)F)CC1	none (no result: Lassa entry inh, Marburg entry inh)
COc1ccc(NC(=O)c2ccc(OCC3CCCO3)cc2)cc1OC (centres undefined)	none (no result: Lassa entry inh, Marburg entry inh)
CC1=C(C(=O)N(C(C)C)C(C)C)CC(CC(=O)NCCCN(C)C)C(=O)N1Cc1ccc(F)cc1 (centres undefined)	none (no result: Lassa entry inh, Marburg entry inh)
CC1(c2ccc3noc(-c4ccccc4)c3c2)OCCO1	Lassa entry inh inconclusive, FMDV antiviral 16µM
CCOC(=O)C1=C(CSc2nc3ccccc3s2)NC(=O)NC1c1ccc(OC)cc1 (centres undefined)	Lassa entry inh inconclusive, HCMV inh -60.0, Marburg entry inh inconclusive (no result: FMDV antiviral)
Cc1cccc(N2CCN(c3ncnc4c3nc3n4CCCCC3)CC2C)c1 (centres undefined)	Lassa entry inh inconclusive, HCMV inh -98, FMDV antiviral 2.2µM (no result: Marburg entry inh)
O=C(CN1C(=O)NC2(CCCC2)C1=O)OCc1ccc(Br)cc1	none
COc1cc(CCC(=O)OCC(=O)N2CC(=O)Nc3ccccc32)cc(OC)c1OC	none
CN(C)CCCNC(=S)N(CCN(C)C)Cc1cc2cc3c(cc2[nH]c1=O)OCCO3	Marburg entry inh inconclusive
Cn1c(=O)c2c(nc(Oc3cccc(Br)c3)n2C)n(C)c1=O	none (no result: Lassa entry inh, Marburg entry inh)
O=c1[nH]c(SCc2nc3ccccc3c(=O)n2-c2ccccc2C(F)(F)F)nc2ccccc12	HCMV inh inconclusive, FMDV antiviral 18µM
NS(=O)(=O)c1ccc(CCNC(=O)CSc2ccc(Cl)cc2Cl)cc1	HCMV inh inconclusive
O=C(CCn1c(=O)[nH]c2ccsc2c1=O)N1CCc2ccccc2C1	Lassa entry inh inconclusive
CC(C)=CCN1CCN(Cc2ccc(C)s2)CC1CCO (centres undefined)	Lassa entry inh inconclusive, HCMV inh -67
COc1ccc(NC(=O)COC(=O)Cc2c[nH]c3ccccc23)cc1OC	none
COc1ccccc1NS(=O)(=O)c1cccc(NS(=O)(=O)c2cc(C(=O)O)ccc2OC)c1	HCMV inh -102
CC(=O)c1ccc(NC(=O)CC2Sc3ccccc3NC2=O)cc1 (centres undefined)	Marburg entry inh inconclusive
Cc1c(NC(=O)c2cnn3c(C(F)(F)F)cc(-c4ccco4)nc23)c(=O)n(-c2ccccc2)n1C	HCMV inh -62, FMDV antiviral inconclusive
CCN(CC)C(c1ccc(C)cc1)c1nnnn1C1CCCCC1 (centres undefined)	none
CCNc1nc(-c2ccc(OC(F)F)cc2)c(C)s1	Lassa entry inh inconclusive, Marburg entry inh inconclusive
CN1CCN(c2ccc(S(=O)(=O)N3CCOCC3)cc2NC(=O)C2CCCCC2)CC1	none (no result: Lassa entry inh, Marburg entry inh)
OC(CNc1ccccc1)COc1ccc(OCC(O)CNc2ccccc2)cc1 (centres undefined)	Lassa entry inh inconclusive, HCMV inh inconclusive, FMDV antiviral inconclusive, Marburg entry inh 11.2µM

Bioassay records deposited in PubChem BioAssay by National Center for Advancing Translational Sciences (NCATS).
